Screening results (PubChem BioAssay)
KB-V1 cytotox: kills drug-selected multidrug resistant KB-V1 cells. KB-V1 MDR cells viability, CellTiter-Glo, 72 h. Potency, µM (series often up to 46.1 µM), most hits filed as cytotoxic. hit rate 3.4% among 400,000. AID 1347076; note: % is set by controls: 0 for no effect and ±100 for the full control effect; nearly all actives have a fitted effect of over 60% in size
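In this primary screen, KB-V1 cells overexpressing P-gp are incubated with library compounds (lowest to highest concentration) for 72 h at 37 degrees C before a luminescent ATP viability read.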
SW480 rereplic: inducers of DNA re-replication in SW480 colon cancer cells | Potency, µM (series often up to 46.1 µM), for the others: at the top dose re-replication activation, most hits filed as activators | AID 624297 | SW480 DNA re-replication, Hoechst DNA content imaging, 48 h | hit rate 1.8% among 340,000; note: % of control where 0% means no effect; nearly all actives have a fitted effect of over 55% in size
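Treated cells incubate 48 hr (37 C, 5% CO2), are stained 40 min with Hoechst, and nuclear fluorescence is enumerated; a rise in nuclei with high DNA signal marks re-replication.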
MCF10A rerep: inducers of DNA re-replication in MCF 10A breast cells. MCF 10A DNA re-replication, Hoechst nuclear intensity, 48 h. Potency, µM (doses to about 46.1 µM), for inactives: at the top dose activity, positive = re-replication, actives largely listed as activators. hit rate 2.9% among 350,000. AID 624296; note: % of control where 0% means no effect; nearly all actives have a fitted effect of over 50% in size
HT1080NT lethal: kills 2HG-producing HT-1080-NT fibrosarcoma cells. HT-1080-NT fibrosarcoma viability, CellTiter-Glo ATP luminescence, 48 h. Potency, µM (series often up to 46.1 µM), for inactives: at the highest dose activity, negative = less viability, hits mostly cytotoxic. hit rate 1.6% among 360,000;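 note: NT is the 2HG producing partner of a matched IDH1 knockdown line; 0% = DMSO-treated cells and -100% = media-only wells without cells; nearly all actives have a fitted effect of over 55% in size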
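HT-1080-NT fibrosarcoma cells (2HG-overproducing), 750 cells/well in RPMI with 5% FBS, dosed after 2 h and incubated 48 h at 37C. CellTiter-Glo luminescence normalized to DMSO and no-cell wells; concentration-response curves fitted and classed.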
KB-3-1 tox: KB-3-1 parental cell cytotoxicity | KB-3-1 viability, CellTiter-Glo ATP luminescence, 72 h | Potency, µM (highest dose often 46.1 µM), most hits filed as cytotoxic | hit rate 1.4% among 400,000; note: % is set by controls: 0 for no effect and ±100 for the full control effect; nearly all actives have a fitted effect of over 60% in size
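Cytotoxicity in the drug-sensitive parental line KB-3-1 was scored as loss of CellTiter-Glo luminescence following 72 h incubation with compound. Values come from curve fitting of normalized concentration-response data.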
HT1080 IDH1KD tx: kills HT-1080 cells with IDH1 knockdown | HT-1080 IDH1 knockdown viability, ATP luminescence, 48 h | Potency, µM (highest dose often 46.1 µM), without a hit: at the highest dose activity, negative = toxicity, hits mostly cytotoxic | hit rate 2% among 360,000 | AID 686971;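 note: 0% = DMSO wells and -100% = cell-free medium wells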
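% activity derives from luminescence (CellTiter-Glo), normalised to DMSO and no-cell wells. HT-1080-IDH1KD cells, 750/well, had 48 h compound exposure at 37 °C.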
Active calls of the source: *; i = inactive; ? = inconclusive; . = no result given; [ ] = dose if it differs, or a comment. The list is not random: actives were taken first. Their share in the collection is about 8%. Calls come from the whole dose curve; as a rule, active = well fitted curve in the direction sought with a large enough effect; inconclusive = small, poorly fitted or top-dose-only effect, or another doubt; inactive = no such curve, though single readings can be large; an effect the other way counts as inactive or inconclusive. Potency is the fitted concentration of half-maximal effect.

SMILES	KB-V1 cytotox	SW480 rereplic	MCF10A rerep	HT1080NT lethal	KB-3-1 tox	HT1080 IDH1KD tx
COc1ccc(-c2nc(C(N)=O)c3[nH]c(=O)n(-c4cccc(Cl)c4)c3n2)cc1OC	7.3µM*	-58%	?	?	?	16µM*
COCCOC(=O)C1=C(C)Nc2ncnn2C1c1ccccc1 (stereo not given)	i	-3%	0%	?	i	-1%
Cc1cc(C)c(S(=O)(=O)c2ccccc2C)c(OCCO)n1	i	-3%	-1%	12%	i	15%
C/C(=N\NC(=O)C(=O)Nc1cccc(Cl)c1C)c1ccncc1	21µM*	-5%	-1%	12%	i	?
COc1ccccc1Cc1c(C2CCCCC2)nc2ccc(Cl)cn12	i	.	.	?	?	?
S=C(NNc1ccnc2cc(Cl)ccc12)Nc1ccccc1Cl	?	?	?	?	23µM*	?
COc1cccc(-c2csc(N3CCN(C(=O)C4CCCCC4)CC3)n2)c1	18µM*	4%	15µM*	2%	?	-4%
C=CCn1c(SCc2csc(C)n2)nc2sc3c(c2c1=O)CCCC3	i	3%	16µM*	-13%	?	?
CCc1nnc2n1N=C(c1ccc(OC)cc1)CS2	16µM*	?	10%	?	23µM*	?
C=C1C=C(C)n2ncc(C(=O)Nc3ccc(NC(C)=O)c(Cl)c3)c2N1	i	.	.	.	?	.
COc1cccc(NC(=O)C2CCN(c3nc4ccccc4nc3C(F)(F)F)CC2)c1	i	.	.	.	i	.
CCCCNS(=O)(=O)c1ccc(NC(=O)c2c(-c3ccccc3)noc2C)cc1	i	.	.	.	i	.
Cc1nn(-c2ccccc2)c2c1/C(=N/O)CC(C)(C)C2	16µM*	-8%	11%	-4%	i	-3%
Cn1c(SCC(=O)N/N=C/c2ccc([N+](=O)[O-])s2)nnc1-c1ccc(Cl)cc1	i	?	?	?	?	?
Cc1ccc(CN2CCNC(=O)C2CC(=O)NCC(F)(F)F)o1 (stereo not given)	i	-10%	3%	12%	i	1%
O=C(COc1ccc(Cl)cc1)NCC(c1cccs1)S(=O)(=O)c1ccc(F)cc1 (stereo not given)	i	.	.	.	i	.
CCOc1ccc(NS(=O)(=O)c2cnc(Cl)c(Cl)c2)cc1	?	?	4.1µM*	?	?	?
CC[C@]12c3[nH]c4cc(CCC(=O)N(C)C)ccc4c3CCN1C(=O)[C@@H](CC(=O)NC/C=C(\C)CCC=C(C)C)C[C@@H]2C(=O)N1CCN(C(=O)c2ccco2)CC1	i	?	?	?	?	21µM*
COc1ccc(-c2nnnn2-c2ccccc2OC)cc1	13µM*	?	?	?	?	?
O=C(COc1cccc2ccccc12)Nc1cc(Cl)ccc1C(=O)O	?	1%	6.5µM*	-20%	i	-28%
COc1ccc(CCN=C(N)NS(=O)(=O)c2ccc(C)cc2)cc1	i	.	-4%	1%	i	-15%
O=C(c1cccc(F)c1)N1CCN(c2cc(N3CCCCC3)c(F)cc2[N+](=O)[O-])CC1	18µM*	-2%	?	0%[9.24 µM]	?	2%
CC(C)CC1=C/C(=C/c2ccc(-c3ccccc3)o2)C(=O)O1	i	2%	26µM*	-14%	i	-6%
NS(=O)(=O)c1ccc(NC(=O)CCn2c(=O)oc3ccccc32)cc1	i	.	.	.	i	.
C=CC[C@@H](CC(=O)N(CCO)Cc1ccccc1)C(=O)N[C@@H](COC(=O)[C@@H](CC=C)Cc1ccc(F)cc1)Cc1c[nH]c2ccccc12	?	1%	?	?	?	?
SMILES	KB-V1 cytotox	SW480 rereplic	MCF10A rerep	HT1080NT lethal	KB-3-1 tox	HT1080 IDH1KD tx
COc1cc2c(NC3CCN(C)CC3)nc(N3CCCCC3)nc2cc1OCCOCCN1CCCC1	i	.	.	.	?	.
Cc1ccc(CCNC(=O)C2CCCN(C(=O)N(C)C)C2)cc1 (stereo not given)	?	1%	4%	7%	i	5%
CCOC(=O)C(C(=O)OCC)C(Nc1ccccc1)c1ccccc1 (stereo not given)	i	1%	21µM*	?	i	?
CCN(CC)CCn1c(=S)[nH]c2cc(Cl)ccc2c1=O	i	16%	?	18µM*	i	?
N#CC(C#N)=C1C=CC=CN1/C(=C\c1ccccc1Cl)C(=O)c1ccccc1	?	9.2µM*	6.5µM*	?	?	2.6µM*
COc1ccccc1N=C1SC(C(=O)Nc2cccc(Cl)c2Cl)C(N)=C1C(N)=O (stereo not given)	3.7µM*	23µM*	12µM*	15µM*	?	?
CC1(c2nc3ccccc3[nH]2)c2ccccc2C(=O)N1C1CC1 (stereo not given)	?	.	.	20%	i	7%
COc1cccc(OCC(=O)Nc2ccncc2)c1	i	-3%	1%	-13%	?	-9%
CC(C)N=C(NS(=O)(=O)c1cccs1)c1ccccc1	i	-16%	5%	-7%	i	16%
CCOc1ccc(C2=Nn3c(nnc3-c3ccccc3OC)SC2)cc1	?	0.26µM*	?	0.21µM*	0.012µM*	0.01µM*
CCCOc1ccc(C(=O)NCC(c2cccs2)N(C)C)cc1 (stereo not given)	i	0%	1%	-3%	i	-8%
CCCCOC(=O)c1ccc(OC(=O)c2sc3ncn(Cc4cccc(F)c4)c(=O)c3c2C)cc1	i	.	.	.	i	.
CC(CC(=O)Nc1cccnc1)c1ccccc1 (stereo not given)	i	12%	12µM*	4%	i	1%
CCCn1c(CNC(=O)c2ccccc2)nc2ccccc21	23µM*	-9%	3%	11%	i	10%
Nc1c(C(=O)Nc2ccc(Cl)cc2)sc2nc(N3CCOCC3)c3c(c12)CCCC3	i	16%	2.1µM*	1%	i	-3%
COc1ccc(N(CC(=O)N2CCc3ccccc3C2)S(=O)(=O)c2ccc(C)cc2)cc1Cl	i	.	.	.	i	.
